# The campaign covered roughly 31,000 sequences. About 1,400 (4.5%) were called active. The entries come from a sample that favours actives as a whole. Unmarked numbers belong to inactive results.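 Rule for the calls: active = median seed-adjusted z-score above 1 or below -1; inactive = the rest.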
# Assay: Novel Modifiers of Survival Motor Neuron (SMN) Protein: Gene Identification via Genome-wide siRNA Screen;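 note: luminescence tracks full-length SMN protein made from the SMN2 reporter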
# Details: HEK293T SMN2-luciferase reporter, siRNA knockdown, 72 h; actives lie on both sides
# Procedure, shortened: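 siRNA screen, 10418 genes ×3 siRNAs; 1 pmol/well, lipid reverse transfection into HEK293T SMN2-luc reporter line. 72 h, 37 °C, 5% CO2; ONE-Glo readout. Data: neg-ctrl normalized, log10, MAD; hit = MAD >1.0 or < -1.0.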
row,Sequence,median seed-adjusted z-score
1,CAUCCAAGAUUAUAGUGGATT against PNLIP,0.385
2,GGACCGGCCUUUUCGAAAATT against SNRNP35,0.172
3,CAGUGAAUCUUGGUUGUAATT against TBP,-1.25 (active)
4,CAUUUCGACUGGAUCAUAUTT against CLK1,-0.436
5,CAGUGGAUAUCAAGCUUAATT against OPA1,-0.182
6,GGCCCAAGCUUCAACAGCATT against DNASE2,-1.23 (active)
7,GCUUCUCGGCUGUCCAUGATT against CLCNKB,0.428
8,CCCUAGGCCUUUUACGAAATT against RAG1,-1.35 (active)
9,GAUUUCUAGGCAUCCCGUATT against ARSA,0.0938
10,GCCCAUAGAGGGUUCAGAATT against CCNT1,-0.72
11,GCACCCACGUCAUCCCUAATT against GRIN1,-0.137
12,CGGCCGCUCUAUAAGCUGATT against LLGL1,-1.13 (active)
13,CGCGGUGCAUAUGAAGAUATT against PIGM,1.36 (active)
14,CCAAGAGUGAUGCAGAGGATT against CABP4,0.146
15,CCAUGUUUCUCAUUAGUGUTT against NTSR1,-1.1 (active)
16,GCUACUUCUCAGUUGCUAATT against NDST4,0.426
17,CGAAUGCAUCAGAUCAACATT against UBA2,0.694
18,GCUCCCAUCAUGUACGUUUTT against GPR155,0.0681
19,CUUGGACACUGAAAACGCATT against ITGAM,-1.56 (active)
20,CCUGAAUCCUUAGACUUAATT against PROX1,-0.372
21,GGAUAAUAAGGAUCUAUUUTT against CPNE3,0.109
22,GCAGUUCCAUGGUACACCATT against ASAH1,0.421

row,Sequence,median seed-adjusted z-score
1,CUGCUGUUGUUACUACCCATT against USF1,0.16
2,CAGCAUUCUUUAUCUCGUATT against FZD3,-0.0208
3,GUACUUUUGACAACAUUUATT against NAT13,0
4,GGUACCUGCUGAUUCAGAATT against SLC2A5,-0.429
5,CCGGCAAGAUUAUCGAGUATT against HCFC1,1.47 (active)
6,CUGCCUUGAUGACACCAGATT against TRIM16,0.345
7,UGAAAGGACUUGUCUGAAATT against CHST6,0.372
8,GACUACGCCUUGAAGCUAATT against TAF6,-1.36 (active)
9,CCUCAAGGAUUGGGACUAUTT against SLC22A17,-0.149
10,GGAACUAAACUUGAUCUUATT against RAC1,-0.0348
11,GGACCUAUGAGCAACGAAATT against ATP1A4,0.116
12,GGGAGACCUCGAUCGUGAATT against RASA4,-1.11 (active)
13,GGAAUUCCGUAAAAGCAUUTT against HOXC13,-0.318
14,GGACGAUGUCUACAGCCUATT against SIN3B,0.509
15,CAAGCGAAUUAACUAUCUATT against GJB3,-0.198
16,CUAACGUAGAGGAAGCAUUTT against RAB11B,-0.857
17,GACCAUGGAUAAUAAGAAATT against CLCN6,-0.136
18,GGCUGUUGGUAACCUGAGATT against TF,0.192
19,GCUACUUACAGGUACCGUATT against PDCD11,-0.335
20,GGCUCAUUGAGACGACUGATT against RCADH5,-0.158
21,AGGGAACAAGUUUACCAAATT against GTF2IRD1,-0.282
22,CAUUCAAUCCGGACCAUUUTT against CYP2J2,0.00659

row,Sequence,median seed-adjusted z-score
1,CGUGGGAUGCUCAAAGAUATT against EZR,0.0344
2,GGACAACGAUAACCGAUCATT against CA1,0.262
3,GACUUUGCAUUUCCUAGUATT against HSPA1A,-0.833
4,AUACCUGAACAGUCCCUCATT against NOBOX,-0.426
5,GGAAUACAUCAGAAUGGUATT against ITCH,0.199
6,GCGCUUCUGGUGUACGACATT against RAB17,0.473
7,GAGUAUCUCUGAAACCUCUTT against IL1A,1.12 (active)
8,GCUUCGAGGAGGGCAAGAATT against PRSS27,1.03 (active)
9,GUUCAUGCAUGGGUGGAAATT against CD200R2,-0.772
10,CCCAAUCAGUAAGAACCAATT against CEACAM1,-0.211
11,GUACCGAGAGAAUAACAAATT against SYP,-0.0289
12,GAAGAGAACUCUAAGAUCATT against CAMK1G,-0.358
13,GGUCUUGAAGUGUACCCUATT against ITGAV,1.17 (active)
14,ACAUAACCGUUCUUCGAGATT against GTPBP2,-0.166
15,UGCUCUACAUCAACCCUGATT against FSHR,-0.462
16,GGAACAUUCCGACCUACAATT against PTDSS2,0.0941
17,GAAGGUUUACAAGGACUUATT against KLK7,0
18,GGGACAAGUUCGUCAUCUUTT against CRYAA,-1.03 (active)
19,GCAAUUGAAUAUUGGAGUUTT against MED17,-2.06 (active)
20,CGAAGUUUCCUAUAGAGGATT against PCDHGA10,0.0621
21,AGAUUUAUCUUGAAGCUGATT against ARL4D,-0.523
22,UUCUCUCCCUAAUAAAAAUTT against AVPR2,-0.262

row,Sequence,median seed-adjusted z-score
1,GGAUCUGACAGUUCCAGAATT against CLDN20,-0.00173
2,GCUAGAGAUUGACCAGAAATT against NUDC,-0.227
3,ACAAGACUUAUGCAAGAUATT against XRCC6BP1,0.128
4,CAUCGCCUAUAUGAAAUAUTT against PLA2G10,1.07 (active)
5,GCAUCCGGAUUCUUGAUGATT against PGK2,-0.127
6,GCAAGACCGAAGUAAACUATT against GPX4,-1.18 (active)
7,CAUGUGCAGUACAUCCAUATT against TIMP3,-1.05 (active)
8,CACCUACUGUAGAGGUGAATT against GPRC6A,0
9,GCUACUAUGCUGAAGAUCATT against CDH18,0.21
10,CAACUGUUAUCAGAACGAUTT against ARFIP2,0.748
11,GGAAAGUUGUGGGUCUAAUTT against SERPINA7,0.0925
12,GCUUAUGCGUAGAUCCUUUTT against SMYD4,0.272
13,GAGGAAUUGUUGAUAAAGATT against MAGI2,-0.23
14,CAAGGGUAUUAUUCGAGUUTT against PPP1R3A,-0.241
15,AAACUUGCCUGAGUACAAATT against KCNH3,-0.509
16,GUUCAAUACUUGAACACGATT against FFAR2,0.146
17,GAAGAGAUGUUCAACUGCATT against RAB35,0.317
18,CAAUAUCUGCUGUUAGCAATT against SCARB2,-0.244
19,CAGCAACCAAUGAUAUAUATT against POLR2K,-3.72 (active)
20,CGUCUAAUGCUGCUCCACATT against AGPAT1,-1.38 (active)
21,AGGGCUUGUUUGACAACUUTT against CHTF18,0.371
22,CUCCACUGCUUUUCCAAGATT against DBX2,0.244

row,Sequence,median seed-adjusted z-score
1,GAAGGGCCUUUUUAUCCAATT against MCTS1,0.116
2,GUUUCAUCGUAUAUCAAUATT against HSD17B13,-0.329
3,CAACUUGCCUUGUUAACCATT against ZDHHC2,0.133
4,CCAACGACGUGGUGCAGAATT against CLDN14,-0.456
5,CAACUCCGUGGUUACCAAATT against PQBP1,-1.12 (active)
6,GAUCCUAUCGUAGACAUGATT against ZNF440,0.208
7,AGAGCAUUGGGUACACCAATT against COL6A2,0.0119
8,GAACAUUGGUUCUUAGAGATT against MKRN2,0
9,AGACUAUGAUAGAAUCCCATT against LGI3,-0.0189
10,CGACAGAGGCAGACACAGATT against BATF,-0.0501
11,CCUCAUCCCUGUUACAACATT against JAG1,-0.32
12,ACAGUGUGGUUCUUCAUUUTT against C1QL3,-0.276
13,CAAAGGCGAUAACAUCUAUTT against UBE2E1,0.888
14,GGUGUAAAAGUGAUUAUAATT against LCLAT1,0
15,GAACAAAUCUGCGAGAUCATT against DIRAS2,-1.25 (active)
16,GGACCAAGCCCUAAAGGAATT against 4-Sep,-0.0124
17,GAGUCACAGUCGUUAUUCUTT against CNOT4,-0.116
18,GCUCAUACCUCGGAUGUCATT against GPR31,-0.0381
19,CAGUUCAUGUGGAUCAUCATT against GABARAPL2,0.528
20,GGCUCUUACAAGUCCUUAUTT against CHRM2,0.053
